The entries come from a sample that favours hits as a whole.
ROS inducer – ROS inducers in U2OS cancer cells, primary screen, cell-based, H2DCF-DA fluorescence; U2OS ROS induction; ROS induction (% of piperlongumine), % at 10 µM; 46,000 tested, 2% active; AID 624156, 2012; in the data active = ROS induction above about 79%, passing the limit was not always enough;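 also: 0% = DMSO vehicle median and 100% = reference compound median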
* marks the source's active call; other numbers are inactive results.

SMILES	ROS inducer
CCn1c(Sc2ncnc3c2sc2nc(C)cc(C)c23)nnc1-c1cccs1	6.3
C(=N\n1cnnc1)/c1ccccn1	-5.7
COc1ccc(CN(C)C[C@@H]2Oc3ccc(NC(=O)C4CC4)cc3CC(=O)N([C@H](C)CO)C[C@@H]2C)cc1	104.0*
CC1=C(CO)C(=O)OC([C@@H](C)C2CC[C@H]3C4C[C@H]5O[C@]56[C@@H](O)C=CC(=O)[C@]6(C)C4CC[C@]23C)C1 (some centres undefined)	137.5*
C=CCNC(=O)[C@@H]1[C@H]2C(=O)O[C@H](c3ccccc3)[C@H](c3ccccc3)N2[C@H](c2ccccc2OCCO)[C@@]12C(=O)Nc1ccc(C#CCNC(N)=O)cc12	10.9
C[C@H]1CN([C@@H](C)CO)C(=O)c2cccc(NC(=O)Nc3ccccc3)c2O[C@@H]1CN(C)S(=O)(=O)c1ccccc1	19.4
CCOC(=O)NNc1nncc2ccccc12	8.8
CC(=O)N1c2ccccc2NC2=C(C(=O)CCC2)C1c1ccco1 (centres undefined)	-1.4
C=CCN1C(=O)[C@@]2(O[C@@H](CCO)[C@H]([Si](C)(C)c3ccc(OC)cc3)[C@H]2C)c2cc(I)ccc21	93.6*
C[C@@H]1CN([C@@H](C)CO)C(=O)Cc2cc(NS(C)(=O)=O)ccc2O[C@@H]1CN(C)Cc1ccc(Cl)c(Cl)c1	104.5*
O=S(=O)(c1ccc(C(F)(F)F)cc1)n1nccc1-c1cc(-c2ccccc2)no1	-4.4
COc1ccc(C#Cc2ccc3c(c2)[C@]2(C(=O)N3)[C@H](c3ccc(OCCO)cc3)N3[C@H](c4ccccc4)[C@H](c4ccccc4)OC(=O)[C@H]3[C@@H]2C(=O)N2CCc3cc(OC)c(OC)cc3C2)cc1	58.8
O=C(Nc1nc2ccc(Cl)cc2s1)C1CN(C(c2ccccc2)c2ccccc2)C1	10.2
O=C1CC(c2ccco2)CC2=C1C(c1ccco1)N(C(=O)C(F)(F)F)c1ccccc1N2 (centres undefined)	-2.0
CC(=O)OCC(=O)[C@@]12OC(C)(C)O[C@@H]1CC1C3C[C@H](F)C4=CC(=O)C=C[C@]4(C)[C@@]3(F)[C@@H](O)C[C@@]12C (some centres undefined)	16.2
O=c1[nH]c(=O)c2sc3nc(-c4ccc5c(c4)OCCO5)cc(C(F)(F)F)c3c2[nH]1	16.4
COc1ccc([Si](C)(C)[C@@H]2[C@@H](CCn3cc([C@H](O)c4ccccc4)nn3)O[C@]3(C(=O)N(Cc4cccc(N5CCC5=O)c4)c4ccccc43)[C@H]2C)cc1	53.8
COC(=O)C(C)Sc1nnc2c3ccccc3n(Cc3ccccc3)c2n1 (centres undefined)	146.2*
CC(C)NC(=O)Nc1ccc2c(c1)CC(=O)N([C@@H](C)CO)C[C@@H](C)[C@@H](CN(C)C(=O)Nc1ccc3c(c1)OCO3)O2	111.1*
COc1ccc(NC(=O)Nc2ccc3c(c2)C(=O)N([C@@H](C)CO)C[C@@H](C)[C@@H](CN(C)C)O3)cc1	-2.3
C=CCN1C(=O)[C@@]2(O[C@@H](CCO)[C@H]([Si](C)(C)c3ccc(OC)cc3)[C@H]2C)c2cc(N3CCOC3=O)ccc21	19.0
C[C@H]1CN([C@@H](C)CO)C(=O)CCCn2nncc2CO[C@H]1CN(C)C(=O)Nc1ccccc1	-25.2
CNC[C@H]1Oc2c(NC(=O)c3ccncc3)cccc2C(=O)N([C@H](C)CO)C[C@@H]1C	9.3
C=CCn1c(SCc2csc(C)n2)nc2sc3c(c2c1=O)CCCC3	16.3
Cc1ccc(S(=O)(=O)NCc2ccccc2)cc1	-4.2
SMILES	ROS inducer
CC(C)(C)c1ccc(-c2nc(=O)[nH]n2-c2ccccc2)cc1	-3.6
C=CC(C)(C)[C@@]12C[C@H]3C(=O)N[C@H]([C@@H](C)CC)C(=O)N3[C@@H]1Nc1ccccc12	5.8
C[C@H]1CN([C@@H](C)CO)C(=O)c2cc(NC(=O)CCCCCC(=O)Nc3ccccc3N)ccc2O[C@@H]1CN(C)CC1CCCCC1	10.4
CCCC(O)C#Cc1cnc2c(c1)C(=O)N([C@H](C)CO)C[C@H](C)[C@H](CN(C)S(=O)(=O)c1cccs1)O2 (some centres undefined)	10.8
COc1ccccc1NC(=O)CSc1ncn(-c2ccccc2)n1	0.5
COC(=O)C1=C(C)NC(=O)NC1c1ccccc1OCC(=O)Nc1ccc(C)cc1 (centres undefined)	0.1
CCOc1ccc2nc(SCCC(=O)Nc3ccccc3)sc2c1	4.8
Cc1ccc2c(c1)c1nc3ccccc3nc1n2CC(=O)OCc1ccccc1	-2.8
Cn1c(CN2CCOCC2)nnc1SCC(=O)N1CCc2ccccc21	-19.4
Cc1cc(C(=O)Nc2cccc3c2O[C@H](CN(C)Cc2ccccc2)[C@@H](C)CN([C@@H](C)CO)C3=O)n(C)n1	3.0
C[C@H](CO)N1C[C@H](C)[C@@H](CN(C)Cc2ccc(-c3ccccc3)cc2)Oc2c(NC(=O)C3CC3)cccc2C1=O	173.3*
C[C@@H]1CN([C@@H](C)CO)C(=O)c2cc(NC(=O)C3CCCCC3)ccc2O[C@@H]1CN(C)Cc1ccc(Oc2ccccc2)cc1	10.4
COc1ccc(CN(C)C[C@@H]2Oc3c(NC(=O)Nc4ccccc4)cccc3C(=O)N([C@H](C)CO)C[C@H]2C)cc1	13.6
O=C(NCc1ccc2c(c1)OCO2)c1ccc2c(=O)n(Cc3ccccc3)c(=S)[nH]c2c1	5.7
CC1(C)CC[C@]2(C(=O)O[C@@H]3O[C@H](CO)[C@@H](O)[C@H](O)[C@H]3O)CC[C@]3(C)C(=CCC4[C@@]5(C)CC[C@H](O[C@@H]6O[C@H](C(=O)O)[C@@H](O)[C@H](O)[C@H]6O)C(C)(C)C5CC[C@]43C)C2C1 (some centres undefined)	-3.3
Cc1ccc(SC(=O)c2sc(-c3ccccc3)nc2C)cc1	-4.2
O=C(O)CCC(=O)N1N=C(c2c(-c3ccccc3)c3cc(Cl)ccc3[nH]c2=O)CC1c1ccccn1 (centres undefined)	-4.0
Cc1cc(C)cc(N(C(C)C(=O)Nc2cccc(Br)c2)S(C)(=O)=O)c1 (centres undefined)	-11.4
CC(C)(CO)NC(=O)c1cc(-c2ccc(F)cc2)no1	-5.9
O=C(NCc1ccco1)c1ccc(Cn2c(=S)[nH]c3ccc(Br)cc3c2=O)cc1	81.2*
C[C@H](CO)N1C[C@H](C)[C@H](CN(C)S(=O)(=O)c2cn(C)cn2)Oc2ncc(C#CCN(C)C)cc2C1=O	4.2
CC1Nc2ccc(Cl)cc2S(=O)(=O)N1 (centres undefined)	-6.7
C[C@@H]1CN([C@@H](C)CO)C(=O)c2cc(N(C)C)ccc2O[C@@H]1CN(C)Cc1ccc(-c2ccccc2)cc1	-1.9
C[C@H]1CN([C@@H](C)CO)C(=O)Cc2cc(NC(=O)CCN3CCOCC3)ccc2O[C@H]1CN(C)Cc1ccc(Cl)c(Cl)c1	-2.8
Cc1ccc2c(c1)c1nc3ccccc3nc1n2CCN1CCOCC1	78.0*
C[C@@H]1CN([C@@H](C)CO)C(=O)Cc2cc(NC(=O)C3CC3)ccc2O[C@@H]1CN(C)C	-5.1
CCc1ccccc1NC(=O)CC1CS(=O)(=O)CC1CC(=O)Nc1ccccc1CC (centres undefined)	-7.9
O=C1O[C@@H](c2ccccc2)[C@@H](c2ccccc2)N2[C@@H](c3ccc(O)cc3)[C@]3(C(=O)Nc4ccccc43)[C@@H](C(=O)NC[C@H](O)c3ccccc3)[C@H]12	5.3
Cn1c(-c2nonc2NC(=O)c2ccccc2Br)nc2ccccc21	101.9*
